# Data reported in PubChem BioAssay (NCATS).
# Results filed as inconclusive are left out. Entries that show only a call come without a potency. Activity calls are given as the source filed them. Calls come from the whole dose curve; as a rule, active = well fitted cell-killing curve with a large enough effect; inconclusive = small, poorly fitted or top-dose-only effect, or effect the other way; inactive = no such curve, though single readings can be large or run the other way.
# Experiment: Viability qHTS for spleen associated tyrosine kinase inhibitor (SYKi) drug resistant MV4-11 cells (AID 1963824); note: nearly all actives have a fitted effect of over 35% in size
# Conditions: SYKi-resistant MV4-11 viability, CellTiter-Glo, 72 h; series mostly up to 45 µM
# From the text: Department of Medicine, Hematology/Oncology
# University Hospital Frankfurt, Germany.
# Trials have shown promising clinical activity of the selective SYK inhibitor entospletinib in patients with high expressing HOXA9/MEIS1 acute leukemias. As the development of resistance mechanisms is a common problem in the use of targeted drugs, we performed a chemical library screen to identify drug sensitivities in SYK inhibitor resistant AML cells. […] Glucocorticoids are potent immunosuppressants which work in part by inhibiting the transcription of cytokine genes.
# Described herein is a viability screen to look for activity in the SYK inhibitor drug resistant cell line against four NCATS compound libraries (MIPE 5.0, NPC, NPACT, and Kinase) totaling 11372 compounds. Active hits were reacquired for confirmation and further secondary assay testing.
# SEQUENCE No. (e.g., 1, 2, 3, etc.); […] (e.g., Cells, Incubation, Reagent, etc.); VALUE; DESCRIPTION.
# 1; Media; 2uL; white, solid-bottom Corning assay plate.
# 2; Compounds; 23nL; Echo acoustic dispenser.
# 3; Cell; 5uL; 500 cells per well.
# 4: Incubation; 72hr; 37 C, 5% CO2, 95% humidity.
# 5; Reagent; 3uL; CellTiter-Glo reagent (Promega).
# 6; Incubation; 10min; room temperature.
# 7; Detection; Luminescence; ViewLux plate reader (PerkinElmer).
# NOTES (numbers refer to Sequence numbers above
# 1. Quantitative high-throughput screening (qHTS) of small molecule compounds was conducted on drug resistant SYKi MV4-11 cell line.
# 2. Twenty-three nanoliter of small molecule compounds were added to each assay plates using the Echo acoustic dispenser (Beckman Coulter).
# 3. Cells were seeded into the assay plates at a final density of 500 cells in 5uL of media per well using the Multidrop Combi dispenser.
# 4. Plates were covered with stainless steel gasketed lids and incubated for 72 hours at standard cell culture conditions.
# 5. Viability was assessed by adding 3uL of CellTiter-Glo detection reagent (Promega).
# 6. Plates were covered with gasket lids and incubated for 10 minutes at room temperature.
# 7. Luminescence was measured on a ViewLux plate reader (PerkinElmer).
# Potency is the fitted concentration of half-maximal effect.
row,Structure (SMILES),Potency
1,CCC(C(N)=O)N1CCCC1=O (stereo not given),inactive
2,CNC(=O)N1N=C(c2ccc(N)cc2)c2cc3c(cc2CC1C)OCO3 (stereo not given),2310 nM (active)
3,CCCCCCC(C)(C)c1cc(O)c2c(c1)OC(C)(C)C1CC=C(CO)C[C@H]21 (stereo not given in full),1660 nM (active)
4,C/C=C1/CN2CC[C@]34C(=Nc5ccc(OC)cc53)C2C[C@@H]1C4(CO)C(=O)OC (stereo not given in full),inactive
5,CCC(C)(C)c1ccc(O)cc1,inactive
6,CN1C(=O)[C@@H](Cc2c[nH]c3ccccc23)N=C(c2ccccc2F)c2ccccc21,20600 nM (active)
7,COC[C@H]1OC(=O)c2coc3c2[C@@]1(C)C1=C(C3=O)[C@@H]2CC[C@H](O)[C@@]2(C)C[C@@H]1OC(C)=O,14600 nM (active)
8,ClC1=C(Cl)[C@]2(Cl)[C@@H]3[C@@H]4C[C@@H]([C@H]5O[C@@H]45)[C@@H]3[C@@]1(Cl)C2(Cl)Cl,30600 nM (active)
9,CN1C2CCC1CC(OC(=O)N1Cc3ccccc3NC1=O)C2 (stereo not given),inactive
10,COc1cc(C(=O)N2CC[C@@H](O)[C@@H](N)C2)cc2nc(-c3cc4ccccc4n3CC3CC3)n(C)c12,9340 nM (active)
11,CO[C@H]1[C@H](O)[C@H](O[C@H]2CC[C@]3(C=O)C4CC[C@]5(C)[C@H](C6=CC(=O)OC6)CC[C@]5(O)C4CC[C@@H]3C2)O[C@@H](C)[C@@H]1O (stereo not given in full),20 nM (active)
12,C=C1CC[C@@]2(O)[C@H]3Cc4ccc(O)c5c4[C@@]2(CCN3CC2CC2)[C@H]1O5,inactive
13,CN1CCc2cc3c(cc2C1C1OC(=O)c2c1ccc1c2OCO1)OCO3 (stereo not given),inactive
14,CCCCOC(=O)c1ccnc2cc(C(OCCN3CCCCC3)c3ccccc3Cl)sc12 (stereo not given),20600 nM (active)
15,CCCC(C)(COC(N)=O)COC(=O)NC(C)C (stereo not given),inactive
16,C=C1[C@@H](C)C2[C@H](Cc3ccccc3)NC(=O)[C@@]23C(/C=C/C[C@H](C)C[C@@](C)(O)/C=C/[C@@H]3OC(C)=O)[C@@H]1O (stereo not given in full),920 nM (active)
17,C[C@H]1C(=O)O[C@H]2[C@H](O)[C@]34C5OC(=O)[C@]3(O[C@@H]3OC(=O)[C@H](O)C34[C@H](C(C)(C)C)[C@H]5O)C12O (stereo not given in full),inactive
18,COc1ccc(CCNCc2ccc(OC)c3ccccc23)cc1,8200 nM (active)
19,C/C(=C\c1csc(C)n1)[C@@H]1C[C@@H]2O[C@]2(C)CCC[C@H](C)[C@H](O)[C@@H](C)C(=O)C(C)(C)[C@@H](O)CC(=O)O1,4.7 nM (active)
20,Cc1sc2c(c1C)C(c1ccc(Cl)cc1)=NC(CC(=O)OC(C)(C)C)c1nnc(C)n1-2 (stereo not given),116 nM (active)

row,Structure (SMILES),Potency
1,CC(CCc1ccc(O)cc1)O[C@@H]1O[C@H](CO[C@H]2OC[C@](O)(CO)[C@H]2O)[C@@H](O)[C@H](O)[C@H]1O (stereo not given in full),inactive
2,C1CN2CCC1CC2,inactive
3,C=C(C)C(=O)O[C@H]1[C@@H]2[C@H](C)C(=O)O[C@@H]2C[C@@H](C)[C@@H]2C=CC(=O)[C@]21C,1140 nM (active)
4,COC1CC(O[C@H]2CC[C@]3(C)C4CC[C@]5(C)[C@@H](C6=CC(=O)OC6)[C@@H](OC(C)=O)C[C@]5(O)C4CC[C@@H]3C2)OC(C)C1O[C@@H]1O[C@H](CO)[C@@H](O)[C@H](O)[C@H]1O (stereo not given in full),243 nM (active)
5,C/C=C(\C)C(=O)N[C@@H](c1ccccc1)[C@@H](O)C(=O)O[C@H]1C[C@@]2(O)[C@@H](OC(=O)c3ccccc3)[C@@H]3[C@]4(OC(C)=O)CO[C@@H]4C[C@H](O)[C@@]3(C)C(=O)[C@H](OC(C)=O)C(=C1C)C2(C)C,23.5 nM (active)
6,CC[C@@]1(O)C(=O)OCc2c1cc1n(c2=O)Cc2cc3ccccc3nc2-1,23.5 nM (active)
7,CN1Cc2c(ccc3c2OCO3)[C@@H]2[C@H]1c1cc3c(cc1C[C@@H]2O)OCO3,2550 nM (active)
8,Cc1ccc(-c2nc3ccc(C)cn3c2CC(=O)N(C)C)cc1,inactive
9,CN1[C@H]2C[C@H](OC(=O)[C@H](CO)c3ccccc3)C[C@@H]1[C@@H](O)C2,inactive
10,OCCCCC#Cc1cncc(OC[C@@H]2CCN2)c1,inactive
11,CC(C)NCC(O)c1ccc([N+](=O)[O-])cc1 (stereo not given),inactive
12,Clc1ccccc1N1CCNCC1,inactive
13,C[C@@H]1CN(C2CCC(C#N)(c3ccc(F)cc3)CC2)CC[C@]1(C(=O)O)c1ccccc1 (stereo not given in full),inactive
14,CN1CCC(O)(c2ccc(F)cc2)C(C(=O)c2ccc(F)cc2)C1 (stereo not given),inactive
15,O=C1c2ccccc2C(=O)c2ccccc21,inactive
16,O=c1[nH]c2ccccc2n1C1CCNCC1,inactive
17,CC[C@@H]1/C=C/C=C/C[C@H](C)C(O)[C@](C)(O)C(=O)[C@H](C)C(O)[C@H](C)C(=O)[C@H](C)[C@@H](O)[C@H](C)/C=C/C(=O)O[C@H]2[C@@H](C)[C@@H](CC1)O[C@]1(O[C@H](C[C@H](C)O)[C@H](C)CC1=O)[C@@H]2C (stereo not given in full),12.3 nM (active)
18,COP(=S)(OC)Oc1ccc(SC)c(C)c1,inactive
19,CCc1[nH]c2ccc(OC)cc2c1CCN(C)C,inactive
20,Cc1sc2c(c1C)C(c1ccc(Cl)cc1)=N[C@@H](CC(=O)OC(C)(C)C)c1nnc(C)n1-2,118 nM (active)
